Sampled rows, rich in hits. Any-hit rate of the full collection: about 8.9%.
NPSR antag = qHTS Assay for Antagonists of the Neuropeptide S Receptor: cAMP Signal Transduction | Q6W5P4 | CHO-NPSR cells, cAMP TR-FRET, antagonist mode | Potency, µM (series often up to 38.3 µM), without a hit: at the highest dose activity change, negative = inhibition, usual class: inhibitors | hit rate 1% among 220,000 | AID 1461, 2008; note: potency is the fitted concentration of half-maximal effect; nearly all actives have a fitted effect of over 50% in size
IMPase inh = qHTS Assay for Identifying the Cell-Membrane Permeable IMPase Inhibitors; Inositol monophosphatase 1 (Rattus norvegicus), P97697; CHO-M1 cells, IP1 accumulation, HTRF TR-FRET ratio; inhibition (IP1 accumulation), % at 46.1 µM; 120,000 tested, under 10 active; active = well fitted curve in the direction sought with a large enough effect in the signal ratio, not every such curve was filed as active; inconclusive = small, poorly fitted or top-dose-only effect, or a change in a side signal; inactive = no such curve, though single readings can be large or run the other way; the % refers to the signal ratio;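 note: cells stimulated with carbachol in lithium chloride buffer; plate controls were DMSO basal wells for no effect and reference inhibitor wells for full effect; higher means more IMPase inhibition seen as more IP1 and lower FRET ratio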
Target sequence (P97697 whole entry, looked up): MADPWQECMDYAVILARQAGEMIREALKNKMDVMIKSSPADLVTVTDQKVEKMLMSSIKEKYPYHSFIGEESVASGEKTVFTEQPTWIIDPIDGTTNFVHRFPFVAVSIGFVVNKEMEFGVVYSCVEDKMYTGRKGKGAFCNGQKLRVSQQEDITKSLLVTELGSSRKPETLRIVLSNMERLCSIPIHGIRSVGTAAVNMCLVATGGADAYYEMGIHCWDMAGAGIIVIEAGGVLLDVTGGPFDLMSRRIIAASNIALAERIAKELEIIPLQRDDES
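Cellular IMPase inhibition is scored as a rise in cytosolic IP1, detected by competitive TR-FRET between d2-labelled IP1 and a europium anti-IP1 antibody. M1-expressing CHO cells were stimulated with carbachol for 30 min at 37C, with lithium (50 mM LiCl) present in the buffer.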
HPGD block = qHTS Assay for Inhibitors of HPGD (15-Hydroxyprostaglandin Dehydrogenase); purified HPGD, NADH fluorescence kinetic, PGE2 substrate; 15-hydroxyprostaglandin dehydrogenase [NAD(+)] (Homo sapiens), P15428; hit rate 4.3% among 150,000; AID 894, 2007; Potency, µM, for inactives: at the highest dose activity change, negative = inhibition, most hits filed as inhibitors; active = well fitted inhibition curve with a large enough effect, not every such curve was filed as active; inconclusive = small, poorly fitted or top-dose-only effect, or another doubt; inactive = no such curve, though single readings can be large or run the other way; note: potency is the fitted concentration of half-maximal effect
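NADH formation kinetics: reaction with 30 uM PGE2 and 1 mM NAD+ (final), 20 nM enzyme, Tris-HCl pH 8 with Tween 20, after 15 min compound preincubation at room temperature. Fluorescence change, last versus first of five reads.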
IMPase Li cell = qHTS Assay for Identifying the Cell-Membrane Permeable IMPase Inhibitors: Potentiation with Lithium; CHO-M1 cells, IP1 TR-FRET (IP-One), carbachol + lithium; Potency, µM (doses to about 59.4 µM), for the others: top-dose activity, negative = IMPase inhibition, actives largely listed as inhibitors; hit rate 0.35% among 210,000;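 note: IP1 builds up when IMPase is blocked and the TR-FRET signal falls; potency is the fitted concentration of half-maximal effect; plate controls were basal vehicle for no effect and high inhibitor control for full effect; nearly all actives have a fitted effect of over 50% in size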
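Concentration–response in CHO-M1 cells, lithium-potentiated; 30 min at 37C. IP1 detected by competitive TR-FRET after 10 min lysis at RT. Hill-fitted AC50.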
ALDH1A1 inh = qHTS Assay for Inhibitors of Aldehyde Dehydrogenase 1 (ALDH1A1). hit rate 7.3% among 220,000. Purified ALDH1A1, NADH fluorescence, propionaldehyde substrate. Potency, µM (top dose mostly 75.3 µM), for the others: at the top dose activity, negative = inhibition, actives largely listed as inhibitors; active = well fitted inhibition curve with a large enough effect, not every such curve was filed as active; inconclusive = small, poorly fitted or top-dose-only effect, or another doubt; inactive = no such curve, though single readings can be large or run the other way;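 note: potency is the fitted concentration of half-maximal effect; plate controls were no enzyme wells and a reference inhibitor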
Target sequence (P00352 whole entry, looked up): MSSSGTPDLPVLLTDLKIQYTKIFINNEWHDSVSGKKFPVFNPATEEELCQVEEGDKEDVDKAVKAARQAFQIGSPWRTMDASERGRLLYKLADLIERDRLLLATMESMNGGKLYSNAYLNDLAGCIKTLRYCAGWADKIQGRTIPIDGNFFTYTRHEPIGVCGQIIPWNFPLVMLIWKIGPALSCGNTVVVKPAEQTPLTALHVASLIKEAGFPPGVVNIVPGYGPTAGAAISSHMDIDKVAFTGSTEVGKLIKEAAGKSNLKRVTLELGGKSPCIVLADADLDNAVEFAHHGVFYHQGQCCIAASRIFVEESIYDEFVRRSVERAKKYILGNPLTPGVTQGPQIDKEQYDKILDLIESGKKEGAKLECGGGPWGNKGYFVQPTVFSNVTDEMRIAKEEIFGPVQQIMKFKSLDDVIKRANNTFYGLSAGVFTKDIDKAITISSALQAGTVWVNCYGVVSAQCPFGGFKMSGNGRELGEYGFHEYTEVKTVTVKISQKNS
ALOX12 inhib = qHTS Assay for Inhibitors of 12-hLO (12-human lipoxygenase) | Potency, µM (titrated, usually from 57.1 µM), inactives show at the highest dose activity change, negative = inhibition, hits mostly inhibitors | purified 12-hLO, xylenol orange hydroperoxide absorbance | hit rate 0.12% among 150,000 | Polyunsaturated fatty acid lipoxygenase ALOX12 (Homo sapiens), P18054; note: potency is the fitted concentration of half-maximal effect; nearly all actives have a fitted effect of over 55% in size
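150 nM 12hLO, 25 mM Hepes pH 7.0 + 0.01% Triton X-100; cpd preinc 15 min RT; 40 uM arachidonic acid, 30 min RT; Fe-XO 30 min; A573/A405 ratio as read-out.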
Starred values were filed as active, the others as inactive; u = inconclusive; x = no result given; [ ] = another dose, or the depositor's remark. Unless noted, calls come from the whole dose curve; as a rule, active = well fitted curve in the direction sought with a large enough effect; inconclusive = small, poorly fitted or top-dose-only effect, or another doubt; inactive = no such curve, though single readings can be large; an effect the other way counts as inactive or inconclusive. Unless noted, % is set by controls: 0 for no effect and ±100 for the full control effect.

SMILES | NPSR antag | IMPase inh | HPGD block | IMPase Li cell | ALDH1A1 inh | ALOX12 inhib
CC(C)(C)CC(C)(C)NCC(=O)Nc1c2c(nc3ccccc13)CCC2 | 21.7% | x | x | 29.1% | 9.46µM* | x
CCSC1=C(C#N)C2(CCCCC2)C2=C(CC(C)(C)CC2=O)N1 | -2.4% | x | x | 8.8% | u | x
Cc1cccc(C)c1 | x | x | -2.8% | 8.2% | 14.7% | 0.0%
CCN1C(=O)/C(=C/c2c(C)nn(C)c2C)SC1=S | 1.1%[46.1 µM] | 16.4 | -26.8% | -5.0% | 1.41µM* | -5.8%
Cc1oc(-c2cccs2)nc1CS(=O)CC(=O)NCCCOC(C)C (configuration not stated) | -1.0%[46.1 µM] | 0.9 | -6.0% | -8.0%[38.3 µM] | 2.3% | -1.2%
Cc1ccc(S(=O)(=O)NNC(=O)c2sccc2-n2cccc2)cc1 | -7.5%[46.1 µM] | 0.0 | -6.7% | 6.2%[38.3 µM] | 10µM* | -9.4%
C/C=C/c1ccc(OCCCCOc2ccccc2F)c(OC)c1 | 4.4% | x | -17.1% | -1.2% | u | -2.8%
Cc1ccc(/C=N/NC(=O)Cc2cccn2C)s1 | 7.3% | x | 7.08µM* | 22.0% | 3.4% | -7.3%
O=C(c1csc2c1CCCC2)N1CCN(c2ccccc2)CC1 | u | 4.6 | -7.2% | -3.6%[38.3 µM] | -12.7% | 3.6%
O=C(C1CCC1)N1CCc2cc(S(=O)(=O)NC3CCCC3)ccc21 | -9.3%[46.1 µM] | 4.7 | 10µM* | -14.1%[38.3 µM] | -9.2% | 2.5%
COc1ccc(-c2nn(-c3ccccc3)cc2/C=N/NC(=O)c2ccc(Br)o2)cc1 | 6.31µM* | 14.1 | u | 18.1%[38.3 µM] | u | 9.8%
Cc1csc(NC(=O)c2ccc(C)c([N+](=O)[O-])c2)n1 | -4.2% | x | 28.2µM* | -6.8% | u | -7.2%
CCC(Cc1ccccc1)n1c(=S)[nH]c2ccccc2c1=O (configuration not stated) | u | x | x | 3.5% | 0.9% | x
CCCCOc1cccc(C(=O)NC(=S)Nc2cccnc2)c1 | -2.4% | x | -11.8% | -1.6% | 25.1µM* | -8.2%
O=C(COc1ccccc1[N+](=O)[O-])c1ccccc1 | 4.7% | x | x | -3.1% | 2µM* | x
CC(C)(C)OC(=O)N1CCC[C@H]1c1nnc(SCc2ccccc2Cl)o1 | -21.0%[46.1 µM] | 4.1 | -11.1% | -6.4%[38.3 µM] | -7.8% | 1.5%
CN(C)c1ccc(C(=O)NCC2CCCO2)cc1 (configuration not stated) | -12.9%[46.1 µM] | -2.4[0.369 µM] | 14.1µM* | 1.8% | 1.0% | -0.5%
Nn1cnnc1N/N=C\c1ccc(-c2ccccc2[N+](=O)[O-])o1 | -17.1% | 5.7 | -21.6% | 13.3% | 25.1µM* | 0.4%
C=CCn1c(SCc2c(C(=O)OC)sc(N)c2C(=O)OC)nnc1-c1ccc(Br)cc1 | u | -0.7 | u | 32.7%[38.3 µM] | 25.1µM* | -12.2%
CCOc1cc(/C=C(\C#N)C(=O)NCC2CCCO2)ccc1O (configuration not stated) | -10.2%[46.1 µM] | 4.1 | u | 23.6% | 28.2µM* | -5.1%
CCN(CC)S(=O)(=O)c1cccc(NC(=O)/C=C/c2cccc([N+](=O)[O-])c2)c1 | -25.0%[46.1 µM] | -1.0 | -11.7% | 20.7% | 7.94µM* | -4.6%
Cc1cccn2c(CN3CCCN(C=O)CC3)c(C(=O)N(C)CCc3ccccc3)nc12 | 0.6% | x | x | 0.8% | 2.9% | x
COc1ccc(C(=O)NCC(=O)OCC(=O)NCCC2=CCCCC2)cc1 | 6.0% | x | x | -3.9% | 15.8µM* | x
N#C/C(=C/c1ccc(N2CCOCC2)o1)c1ccc(Br)cc1 | -28.6%[46.1 µM] | -8.2 | u | 13.2%[38.3 µM] | 15.8µM* | u
COc1ccc(N2C(=O)CC(Sc3nnc(-c4ccccc4F)n3C)C2=O)cc1 (configuration not stated) | -0.9% | x | x | -14.8% | 1.78µM* | x
SMILES | NPSR antag | IMPase inh | HPGD block | IMPase Li cell | ALDH1A1 inh | ALOX12 inhib
CCN1CCCC(OC(=O)c2cc(-c3ccccc3Cl)nc3ccccc23)C1 (configuration not stated) | -50.3% | x | x | 12.2% | 6.3% | x
COc1ccc(C(=O)NNC(=O)Cc2ccc([N+](=O)[O-])cc2)cc1 | 20.7% | x | -8.4% | 11.9% | u | -3.1%
O=C1CC(SC2=NCCS2)C(=O)N1c1ccc(Br)cc1 (configuration not stated) | 6.4% | x | -10.1% | 1.5% | 7.94µM* | 1.9%
O=c1c2ccccc2c(C=NCCO)c(O)n1-c1ccccc1 | -5.4%[46.1 µM] | -5.0[1.84 µM] | -12.2% | 33.7%[38.3 µM] | -14.3% | -0.4%
O=C(Nc1cnccn1)c1csc2ccccc12 | 4.5%[46.1 µM] | -9.5 | -21.3% | 11.6%[38.3 µM] | u | -7.2%
CC1CCN(Cc2nc(Cl)c3c4c(sc3n2)CCC4)CC1 | -12.8% | x | x | 12.5% | -3.7% | x
CCOc1ccc(CN2CCNC(=O)C2CC(=O)NCc2ccccn2)cc1 (configuration not stated) | -11.4% | x | x | 3.1% | -10.9% | x
CC(=O)NCc1ccc(C(=O)CCl)s1 | -12.9% | x | x | -6.8% | 0.141µM* | x
Cc1nn(-c2ccccc2)c(Cl)c1C(=O)NCc1cccs1 | -5.3%[46.1 µM] | -5.5 | 10µM* | 6.7% | -1.4% | -0.2%
Cc1ccc(C2(O)CN(c3ccccc3)C3=[N+]2CCS3)cc1 (configuration not stated) | 4.2% | -4.1 | 0.2% | 10.9% | 0.5% | -2.2%
CCCNC(=O)CCc1c(C)nc2nc(-c3cc(OC)cc(OC)c3)nn2c1C | 0.7%[46.1 µM] | -3.3 | -11.2% | 14.2%[38.3 µM] | 11.4% | -5.9%
Nc1nc(-c2cccc(NS(=O)(=O)c3ccccc3)c2)cs1 | -20.7%[46.1 µM] | 4.0 | 11.2µM* | 14.4% | 7.94µM* | -14.6%
Cc1ccc(-c2cc(C(F)F)n3ncc(C(=O)Nc4c(C)nn(Cc5c(Cl)cccc5Cl)c4C)c3n2)cc1 | -9.2%[46.1 µM] | 1.5 | -10.7% | 27.9%[38.3 µM] | 4.8% | -6.5%
COc1cc(/C=C2/CCC/C(=C\c3cc(O)c(OC)c(Cl)c3)C2=O)cc(Cl)c1O | 7.94µM* | -1.5 | -25.2% | 13.8%[38.3 µM] | 14.1µM* | -4.2%
O=C(O)c1cc(Br)ccc1NN=C1CCCCC1 | 2.8% | x | 25.1µM* | -2.5% | u | -17.3%
CN(C)c1ccc(CN(C(=O)COc2ccc(Br)cc2)C2CCS(=O)(=O)C2)cc1 (configuration not stated) | -10.1%[46.1 µM] | -14.0 | -6.3% | -7.7%[38.3 µM] | 28.2µM* | -5.9%
